Hits are enriched below; roughly 17% of the tested compounds scored in any of these assays.
TDP1 inh: qHTS Assay for Inhibitors of Tyrosyl-DNA Phosphodiesterase (TDP1). Potency, µM (top dose mostly 130 µM), for the others: top-dose activity change, negative = inhibition, usual class: inhibitors. AID 485290, 2010. actives 0.28% (n = 350,000). recombinant TDP1, AlphaScreen DNA substrate cleavage; further: on the % scale 0 is the no-effect control and ±100 the full control effect; nearly all actives have a fitted effect of over 40% in size
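Tdp1 1 nM final; 15 min RT w/ cpd; substrate 15 nM, 5 min; beads 10 ug/ml, 10 min; AlphaScreen read. Neg ctrl: no enzyme.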
DT40 TDP1 CPT: qHTS for Inhibitors of human tyrosyl-DNA phosphodiesterase 1 (TDP1): qHTS in cells in presence of CPT | chicken DT40 Tdp1-/-;hTDP1 cells + 20 nM CPT, ATP luminescence, 48 h | Potency, µM (doses to about 46.2 µM), for the others: at the highest dose activity change, negative = growth inhibition, usual class: inhibitors | actives 12% (n = 420,000) | AID 686979, 2013; further: on the % scale 0 is the no-effect control and ±100 the full control effect; nearly all actives have a fitted effect of over 55% in size
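Chicken DT40 Tdp1-/- cells stably complemented with human TDP1 were seeded at 400 cells/well in medium containing 20 nM camptothecin, exposed to pin-transferred compounds, and grown at 37 °C for at least 48 hr. Viability was read as ATP luminescence.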
DT40 TDP1 no CPT: qHTS for Inhibitors of human tyrosyl-DNA phosphodiesterase 1 (TDP1): qHTS in cells in absence of CPT; AID 686978, 2013; DT40 Tdp1-/- hTDP1 cells, no CPT, ATP luminescence, 48 h; actives 15% (n = 420,000); Potency, µM (highest dose often 46.2 µM), inactives show at the top dose activity change, negative = growth inhibition, usual class: inhibitors; further: on the % scale 0 is the no-effect control and ±100 the full control effect; nearly all actives have a fitted effect of over 55% in size
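Luminescent ATP content (CellTiter-Glo) served as the growth readout. Knockout chicken DT40 cells expressing human TDP1 were exposed to compounds without camptothecin for a minimum 48 hr at 37 °C.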
ClpP mod: qHTS Assay for Activators of ClpP; ATP-dependent Clp protease proteolytic subunit (Bacillus subtilis (strain 168)), P80244; purified B. subtilis ClpP, FRET peptide cleavage, 20 min; Potency, µM (doses to about 57.5 µM), without a hit: top-dose activity change, negative = active; actives 1.9% (n = 340,000); AID 651965, 2013; active means well fitted falling curve with a large enough effect; inconclusive means small, poorly fitted or top-dose-only effect; inactive means no such curve, though single readings can be large or run the other way; further: the source files actives as falling curves though it sought activators and does not explain the sign; nearly all actives have a fitted effect of over 65% in size
Target sequence (P80244 whole entry, looked up): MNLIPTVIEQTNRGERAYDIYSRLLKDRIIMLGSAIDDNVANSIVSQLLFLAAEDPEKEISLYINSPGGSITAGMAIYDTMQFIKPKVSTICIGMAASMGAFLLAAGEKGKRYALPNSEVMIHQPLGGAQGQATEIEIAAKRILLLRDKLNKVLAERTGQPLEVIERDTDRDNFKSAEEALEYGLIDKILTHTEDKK
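ClpP 10 microg/mL final, pH 8 Tris/KCl buffer with BSA, glycerol, Tween-20; compound pinned in; FRET-FV substrate; RT 20 min; Ex320/Em430; ΔFRET vs ADEP 5.8 microM, DMSO, no enzyme.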
Starred values were filed as active, the others as inactive; u = inconclusive; x = no result shown. Unless noted, the call rests on the fitted dose curve; in most records, active means well fitted curve in the direction sought with a large enough effect; inconclusive means small, poorly fitted or top-dose-only effect, or another doubt; inactive means no such curve, though single readings can be large; an effect the other way counts as inactive or inconclusive. Potency means the concentration at half of the fitted maximal effect.

SMILES	TDP1 inh	DT40 TDP1 CPT	DT40 TDP1 no CPT	ClpP mod
Cc1ccc(C)c2[nH]c(=O)c(CN(CCN3CCCC3)C(=O)Nc3cccc(Cl)c3)cc12	1%	23µM*	18µM*	-15%
CCOc1ccc(C(=O)CCC(=O)Nc2ccc(C)c(S(=O)(=O)N3CCCCC3)c2)cc1	-2%	-15%	16µM*	-3%
Cn1c(=O)c2c(nc3n2CC(COc2ccc(Cl)cc2)O3)n(C)c1=O (centres undefined)	5%	u	-16%	1%
O=C(Nc1nnc(-c2ccccc2)s1)C1CCCN(C(=O)c2ccoc2)C1 (centres undefined)	x	u	-25%	-18%
NC(=O)CC(NC(=O)Cc1ccc(Br)cc1)c1ccc(N2CCCCCCC2)c([N+](=O)[O-])c1 (centres undefined)	x	u	-23%	1%
COC(=O)[C@@H]1C[C@@H]2CC[C@@H](O)C[C@@H]2N1Cc1ccc(-c2ccccc2)cc1	5%	x	x	x
Cc1[nH]n(-c2ccccc2)c(=O)c1/C=N/NC(=O)c1cccc(F)c1	x	5.2µM*	4.1µM*	-7%
CCN(CC)CC(=O)Nc1ccc(-c2ccc(NC(=O)CN(CC)CC)c(OC)c2)cc1OC	0%	13µM*	9.2µM*	x
C/C(=N\NC(=O)c1ccccc1-n1cccc1)C1CC1	2%	-2%	-2%	u
CC(C)(C)c1ccc(-n2ncc3c2CCCC3NC(=O)c2ccncc2)cc1 (centres undefined)	x	12µM*	10µM*	1%
COc1cccc(/C=N/NC(=O)c2ccoc2C)c1	1%	-4%	-23%	x
CCOc1ccc2cc(C#N)c(SCC(=O)N3CCOCC3)nc2c1	-6%	-1%	-23%	25µM*
Cc1oc(C(C)(C)C)c(CN2CCOCC2)c1C(=O)O	6%	2%	-1%	x
Cc1cc(C)c2c(CCl)cc(=O)oc2c1	0%	0.92µM*	0.92µM*	x
CC(OC(=O)C1CCN(c2ccc(C(F)(F)F)cn2)CC1)C(=O)c1ccccc1 (centres undefined)	x	u	u	-9%
CCn1c(=O)n(CC)c2cc(N3CCCC3)c(NC(=O)c3ccc(C)c([N+](=O)[O-])c3)cc21	3%	6.5µM*	7.3µM*	-9%
C=CC[n+]1ccnc2ccccc21	x	5µM*	u	u
CC1=C(c2ccc(C)cc2)S(=O)(=O)NC1=NCCCN1CCN(c2ccc(F)cc2)CC1	6%	15µM*	15µM*	0%
COc1ccc(C(C#N)CC(=O)c2ccc(OC)c(OCc3ccccc3)c2)cc1OC (centres undefined)	x	15µM*	21µM*	-3%
CCOc1ccccc1NC(=O)CN(C)S(=O)(=O)c1ccc(C(=O)N2CCOCC2)s1	1%	u	u	1%
Cc1ccc(C)n1-c1nnc(N2CCCC(C(=O)NCc3ccc(Cl)cc3)C2)s1 (centres undefined)	8%	u	9.2µM*	-7%
CCOC(=O)c1c(C)[nH]c(CCC(=O)Nc2ccccc2C(F)(F)F)c1C	-3%	u	u	-5%
COc1ccc(C(=O)C2CCCN(Cc3ccc4nonc4c3)C2)c(OC)c1 (centres undefined)	5%	12µM*	u	0%
COc1ccc(OC)c(NC(=O)c2cc(C3CC3)nc3c2c(C)nn3-c2ccc(C)cc2)c1	1%	26µM*	u	u
COc1cc(OC)c(NC(=O)c2ccc3nc(C(C)C)oc3c2)cc1Cl	5%	9.2µM*	18µM*	4%
SMILES	TDP1 inh	DT40 TDP1 CPT	DT40 TDP1 no CPT	ClpP mod
COc1ccc(CNC(=O)c2ccc3nc(-c4ccc(F)cc4)c(-c4ccc(F)cc4)nc3c2)cc1	5%	-20%	-27%	-2%
O=C(NC1CCN(Cc2ccccc2)CC1)c1ccccc1OCc1ccccc1Cl	9%	16µM*	u	-1%
Cc1cccc(N2CCN(C(=O)C3CC(=O)N(C4CCCC4)C3)CC2)c1C (centres undefined)	3%	18µM*	23µM*	-2%
CSc1nccc(NC(=O)c2cccc(Br)c2)n1	x	-5%	21µM*	x
COc1ccc(C(NC(=O)C2CCN(Cc3cc(OC)cc(OC)c3)CC2)c2ccccn2)cc1 (centres undefined)	x	2%	-29%	1%
O=C(CC1CS(=O)(=O)CC1CC(=O)Nc1ccc2c(c1)OCCO2)Nc1ccc2c(c1)OCCO2 (centres undefined)	7%	-17%	-24%	-3%
